Test results as given in PubChem BioAssay (NCATS).
Records with an inconclusive call do not appear. Where a call stands in place of a potency, no number is given. Active and inactive are the calls of the source. Calls come from the whole dose curve; as a rule, active = well fitted cell-killing curve with a large enough effect; inconclusive = small, poorly fitted or top-dose-only effect; inactive = flat fitted curve, though single readings scatter.

Test: Cell Viability - LYMP2-009 (AID 968);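 note: cells exposed to compound for 24 h at 37 °C; nearly all actives have a fitted effect of over 55% in size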
Details: LYMP2-009 lymphoblastoid cell viability; series mostly up to 92.2 µM
Excerpt: NIH Chemical Genomics Center [NCGC]
NIH Molecular Libraries Screening Centers Network [MLSCN]
National Institutes of Environmental Health Sciences [NIEHS]
National Toxicology Program [NTP]
We have developed a 1536-well cell-based assay for quantitative high throughput screening (qHTS) against a number of cell lines to determine in vitro cytotoxicity of small molecules. This particular assay uses a human lymphoblastoid cell line (LYMP2-009) purchased from Coriell Institute for Medical Research.
NCGC Assay Protocol Summary:
The CellTiter-Glo luminescent cell viability assay (Promega) is a homogeneous method to measure the number of viable cells in culture. The end point readout of this assay is based on quantitation of intracellular ATP, an indicator of metabolic activity, using the luciferase reaction. Luciferase catalyzes the oxidation of beetle Luciferin to oxyluciferin and light in the presence of ATP. The luminescent signal is proportional to amount of ATP present.
Using the CellTiter-Glo luminescent cell viability assay, the amount of cellular ATP was measured in the lymphoblastoid cell line with complete culture medium following compound treatment for 24 hours. The assay was performed in opaque white Kalypsys 1536-well plates. In the screen, tetraoctylammonium bromide was used as positive control. Library compounds were measured for their ability to cause acute toxicity in the cell line, as reflected by a decrease in intracellular ATP levels, in a concentration-dependent manner. […] AC50 values were determined from concentration-response data modeled with the standard Hill equation.
qHTS protocol for CellTiter Glo lymphoblastoid cellular assay
[Step] [Parameter] [Value] [Description]
1. Reagent; 5 uL; 2500 lymphoblastoid cells/well
2. Time; 5 hr; 37 C incubation
4. Controls; 23 nL; Tetraoctylammonium bromide 6.4pM to 92 uM
5. Time; 24 hr; 37 C incubation
6. Reagent; 5 uL; CellTiter Glo reagent
7. Time; 30 min; Room Temperature
8. Detection; Luminescence; Viewlux plate reader
Keywords: cell viability, cytotoxicity, lymphoblastoid cell line, luminescence, NTPHTS, NTPHTS_NCGC, NIEHS, DSSTox, MLSMR, MLSCN, NIH Roadmap, qHTS, NCGC
Potency is the fitted concentration of half-maximal effect.

Question: With `BrC(Br)Br` as the compound, how does the Potency read?
Answer: Its Potency is “inactive”.

Question: Which Potency does the source give for `CCCCCC[N+](=O)[O-]` here?
Answer: The Potency was “inactive”.

Question: Which Potency does the source give for `CCOC(=O)CBr` here?
Answer: Its Potency is “inactive”.

Question: For `N#CC(Cl)(Cl)Cl`, which Potency is on record?
Answer: Its Potency is “inactive”.

Question: For `Cc1ccc(N)c(N)c1`, which Potency is on record?
Answer: Its Potency is 25.1 µM (active).

Question: For `C[N+](=O)[O-]`, which Potency is on record?
Answer: Its Potency is “inactive”.

Question: For `c1ccc2c(c1)CCNC2`, which Potency is on record?
Answer: The Potency was “inactive”.

Question: For `C=CCO`, which Potency is on record?
Answer: The Potency was “inactive”.

Question: Which Potency does the source give for `ClCCOCCCl` here?
Answer: Its Potency is “inactive”.

Question: Which Potency does the source give for `Clc1cccc(Cl)c1` here?
Answer: Its Potency is “inactive”.

Question: With `CCNCC` as the compound, how does the Potency read?
Answer: The Potency was “inactive”.

Question: Which Potency does the source give for `CC(Cl)(Cl)Cl` here?
Answer: Its Potency is “inactive”.

Question: For `CN(C)c1ccccc1`, which Potency is on record?
Answer: The Potency was “inactive”.

Question: With `CC(C)(C)c1ccccc1O` as the compound, how does the Potency read?
Answer: Its Potency is “inactive”.

Question: Which Potency does the source give for `ClCCBr` here?
Answer: The Potency was “inactive”.

Question: For `Cl/C=C\Cl`, which Potency is on record?
Answer: Its Potency is “inactive”.

Question: With `CC(=O)[O-].CC(=O)[O-].CC(=O)[O-].[Cr+3]` as the compound, how does the Potency read?
Answer: The Potency was “inactive”.

Question: With `COc1c(C(C)(C)C)cc([N+](=O)[O-])c(C)c1[N+](=O)[O-]` as the compound, how does the Potency read?
Answer: The Potency was “inactive”.

Question: For `FC(Cl)(Cl)Cl`, which Potency is on record?
Answer: The Potency was “inactive”.

Question: Which Potency does the source give for `c1ccc(OCC2CO2)cc1` (stereo not given) here?
Answer: The Potency was “inactive”.

Question: For `Cl/C=C/CCl`, which Potency is on record?
Answer: The Potency was “inactive”.

Question: For `Cc1cnc[nH]1`, which Potency is on record?
Answer: Its Potency is “inactive”.

Question: With `Nc1ccc(Oc2ccc(N)cc2)cc1` as the compound, how does the Potency read?
Answer: The Potency was “inactive”.

Question: With `CC(C)(C)OOC(=O)c1ccccc1` as the compound, how does the Potency read?
Answer: The Potency was “inactive”.

Question: With `Clc1ccc(C(Cl)(Cl)Cl)c(Cl)c1` as the compound, how does the Potency read?
Answer: The Potency was “inactive”.

Question: With `ClCCOCOCCCl` as the compound, how does the Potency read?
Answer: Its Potency is “inactive”.

Question: Which Potency does the source give for `CCC(Cl)[N+](=O)[O-]` (stereo not given) here?
Answer: Its Potency is “inactive”.

Question: With `N#CCc1ccccc1` as the compound, how does the Potency read?
Answer: Its Potency is “inactive”.

Question: Which Potency does the source give for `CCCCCOC(=O)c1ccccc1C(=O)OCCCCC` here?
Answer: The Potency was “inactive”.

Question: Which Potency does the source give for `CCOP(=S)(OCC)Oc1nc(Cl)c(Cl)cc1Cl` here?
Answer: The Potency was “inactive”.

Question: Which Potency does the source give for `Nc1c(Cl)cc([N+](=O)[O-])cc1Cl` here?
Answer: The Potency was “inactive”.

Question: Which Potency does the source give for `c1ccc(NNc2ccccc2)cc1` here?
Answer: The Potency was “inactive”.

Question: With `CN(C)C(=O)Cl` as the compound, how does the Potency read?
Answer: The Potency was “inactive”.

Question: With `O=Cc1ccc2c(c1)OCO2` as the compound, how does the Potency read?
Answer: Its Potency is “inactive”.

Question: For `COc1ccccc1N`, which Potency is on record?
Answer: Its Potency is “inactive”.

Question: With `ClCC(Cl)CCl` as the compound, how does the Potency read?
Answer: Its Potency is “inactive”.

Question: For `CC(C)C#N`, which Potency is on record?
Answer: The Potency was “inactive”.

Question: Which Potency does the source give for `CC(C)(Cl)[N+](=O)[O-]` here?
Answer: The Potency was “inactive”.

Question: With `C=CCBr` as the compound, how does the Potency read?
Answer: The Potency was “inactive”.

Question: With `O=[N+]([O-])CCO` as the compound, how does the Potency read?
Answer: Its Potency is “inactive”.
